MbtI inh: inhibitors of Mycobacterium tuberculosis siderophore enzyme MbtI. P9WFX0. inhibition, % (test concentration not listed). purified MbtI enzyme, fluorescence intensity read-out. 0.89% of 100,000 active; in the data active means inhibition mostly above about 56%, no sharp cut-off; inactive means mostly below about 77%
Target sequence (P9WFX0 whole entry, looked up): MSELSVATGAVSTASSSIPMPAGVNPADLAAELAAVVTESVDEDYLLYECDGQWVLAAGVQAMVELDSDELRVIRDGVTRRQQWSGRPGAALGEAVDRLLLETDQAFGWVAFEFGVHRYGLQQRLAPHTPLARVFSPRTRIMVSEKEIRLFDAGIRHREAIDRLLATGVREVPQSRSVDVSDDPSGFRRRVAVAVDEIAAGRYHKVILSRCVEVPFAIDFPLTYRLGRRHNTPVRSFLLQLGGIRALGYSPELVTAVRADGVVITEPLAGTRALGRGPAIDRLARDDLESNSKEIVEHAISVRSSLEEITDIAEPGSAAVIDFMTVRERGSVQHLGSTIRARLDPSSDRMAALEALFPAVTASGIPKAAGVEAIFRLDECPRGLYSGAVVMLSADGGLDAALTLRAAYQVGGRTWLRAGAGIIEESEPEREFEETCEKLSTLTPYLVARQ
AID504770: E. coli YBA685 growth inhibition, screen for V. cholerae RctB inhibitors; E. coli YBA685 rctB-dependent plasmid, OD600 growth, 3 h; active compounds read low; z-score (concentration not given with the values); 0.27% of 130,000 active; AID 504770; in the data active means z-score below about -2, passing the limit was not always enough
Polio RdRp inh: inhibitors of poliovirus RNA polymerase binding and polymerization; 0.66% of 150,000 active; AID 588519; P03300; % elongation, % (compound at 16.7 µg/mL); poliovirus polymerase elongation, fluorescence polarization; active compounds read low; in the data active means % elongation below about 90%
MenB inh: inhibitors of Mycobacterium tuberculosis MenB enzyme; P9WNP5; MenB enzyme assay, absorbance read-out; inhibition, % (test concentration not listed); 0.43% of 100,000 active; in the data active means inhibition above about 21%, passing the limit was not always enough
Numbers without * were called inactive; · = no result given; ! = not confirmed by another sample. This is a sample that favours compounds with a hit; in the whole collection about 1.4% have one here.

SMILES	MbtI inh	AID504770	Polio RdRp inh	MenB inh
O=C(CSc1nnc(-c2ccoc2)c(-c2ccoc2)n1)c1ccc(-c2ccccc2)cc1	61*	0.15	98	20
O=S(=O)(c1cccs1)N1CCCN(S(=O)(=O)c2cccs2)CC1	3	1.1	102	26*
CC[C@H](CO)NCCN[C@H](CC)CO	-11	·	98	4
CCS(=O)(=O)c1ccc2oc(SCC(=O)CSc3nc4cc(S(=O)(=O)CC)ccc4o3)nc2c1	8	0.3	110	45*
CCN1CCN(Cc2nnnn2C(C)(C)C)CC1	0	-0.8	100	-10
Oc1ccccc1-c1csnn1	·	0.25	·	·
CC(C)(C)CC(=O)N1CCN(c2cc(C(F)(F)F)ccn2)CC1	·	-0.7	·	·
C[n+]1c(CF)sc2ccccc21	97*	-0.85	98	·
CC(C)(C)N1Sc2ccccc2NC1=S	90*!	-0.15	98	-6
c1ccc(CC(NCc2c[nH]c3ccccc23)c2ccccc2)cc1 (centres undefined)	-11	-3.1*	·	·
COc1ccc([C@H]2[C@@H](C(=O)O)c3ccccc3C(=O)N2Cc2ccc3c(c2)OCO3)cc1	4	0	38*	6
N/C(=N\O)c1cccc(/C(N)=N/O)n1	·	-0.75	113	47*
CC1CCCCC1NC(=O)c1ccc(F)cc1 (centres undefined)	-9	0.85	104	5
OCCn1nc2c3ccccc3nc-2n(-c2ccccc2)c1=S	72	-0.2	85*	-40
CCN(CC)C(=O)Nc1cccc(Cl)c1	0	0.4	101	33*
Cc1cc(C(=O)Nc2ccc(Cl)cc2)no1	3	-1.6	104	-9
CC(=O)Nc1cccc(N2C(=O)C=CC2=O)c1	96*	0.35	105	-58
O=C(O)Cc1ccc(-n2cccc2)cc1	-4	-1	104	-63
C1=CCC2NC(C1)Cc1ccccc12 (centres undefined)	-1	-0.25	103	29*
C/C(=C\C(=O)c1cccnc1)Nc1ccccc1O	27	0.25	102	60*
CCN1C(=O)C2C=CC=CC2NC1=S (centres undefined)	3	-0.7	101	4
Cc1ccc(S(=O)(=O)/C=C/C#N)cc1	79*	-4.8*	101	6
O=C(COC(=O)c1ccccc1NCc1ccco1)c1ccc2[nH]c(=O)[nH]c2c1	-196	0.9	44*	1
Cc1cc(Cl)ccc1OCC(=O)Nc1sc2c(c1C#N)CCC2	·	0.25	80*	-1
COc1ccc(Cl)cc1C(=O)Nc1sc2c(c1C(=O)OC(C)C)CCCC2	·	·	110	·
SMILES	MbtI inh	AID504770	Polio RdRp inh	MenB inh
Clc1ccc(/C=N\n2cnnc2)c(Cl)c1	·	-1.2	103	3
CC[n+]1c(-c2ccccc2)c2cc(N)ccc2c2ccc(N)cc21	4	-0.05	75*	12
O=C(O)c1coc(=O)c(Br)c1	-12	-4.7*	·	·
O=C1C=CC(=NS(=O)(=O)c2ccc(F)cc2)C=C1	98*	-1.7	100	21
O/N=C1/CCCc2nn(-c3ccccc3)nc21	·	0.15	62*	18
O=C(Nc1ccc(NC(=O)C2CC23CCC3)cc1)C1CC12CCC2 (centres undefined)	-2	-0.7	103	-17
CCSc1nc2ccccc2[nH]1	·	0.25	·	·
CCOc1ccccc1C1C(C#N)=C(SC)NC(=O)C1C(=O)OC (centres undefined)	·	0.7	·	·
CCSc1cc(C(F)(F)F)nc2cc(C(C)(C)C)nn12	87*	0.4	100	-10
NC(=S)NN=C1C2CC3CC(C2)CC1C3	51	-0.85	82*	-20
Cc1ccc(-n2c(N)c(C(N)=O)sc2=S)cc1C	94*	-1	98	-12
O=C(OC(C(=O)NCc1ccc2c(c1)OCO2)c1ccccc1F)c1ccco1 (centres undefined)	-8	-0.2	104	-30
CC(NS(=O)(=O)c1ccc(Br)cc1)C(=O)NCc1ccco1 (centres undefined)	12	0.95	100	37*
O=C(CSc1nnc(Cc2ccccc2)o1)c1ccccc1	-6	-0.35	102	7
NC(=NCCCCCCN=C(N)/N=C(\N)Nc1ccc(Cl)cc1)/N=C(\N)Nc1ccc(Cl)cc1	24	-5*	100	-5
Cc1cccc(-c2nc(CCNC(=O)c3cccs3)cs2)c1	-9	-0.65	104	-3
Cc1ccc(-c2n[nH]c3c2C(c2ccccc2Cl)N(c2ccc(C(=O)O)cc2)C3=O)cc1 (centres undefined)	·	·	108	·
CN(C)C(=S)SSC(=S)N(C)C	87*	-0.85	101	8
COc1cccc(C2C(C#N)=C(N)Oc3c2c(=O)n(C)c(=O)n3C)c1 (centres undefined)	-20	-0.75	101	-42
O=c1sn(-c2ccccc2C(F)(F)F)c(=O)n1CC1CC1	99*	-1.2	100	3
CC(C)Nc1nc(NC(N)=O)nc(NC(C)C)n1	3	0.7	102	62*
CC(=O)NS(=O)(=O)c1ccc(NC(=O)c2ccc(C)c(C)c2)cc1	6	-0.7	103	23*
CCO/C=C1\C(=O)N(c2ccccc2)C(=O)c2ccccc21	-13	-0.3	80*	·
O=C(CSc1nccn1Cc1ccc(F)cc1)NCc1ccc(F)cc1	·	·	106	·
CN(C)C(=O)COc1ncnc2ccccc12	-1	-0.6	102	·
SMILES	MbtI inh	AID504770	Polio RdRp inh	MenB inh
CCNC(=O)CSc1nnc(-c2cc(OC)c(OC)c(OC)c2)o1	0	-6.1*	105	0
C=CCN1C(=O)/C(=C\c2ccc(O)c(OC)c2)C(=O)NC1=S	35	-0.9	102	-72
O=C(/C=C/c1ccccc1)Nc1nnc(C(F)(F)F)s1	38	-0.1	98	-4
CC(=O)Nc1sc2c(c1CN(C)C)CCCC2	-6	-0.75	107	-13
C=CCN1C(=O)NC(=O)/C(=C/c2ccco2)C1=O	98*	-0.75	104	-36
CCCc1nc2sc3c(c2c(=O)n1N)CCCC3	5	0.3	100	33*
Cc1onc(-c2c(Cl)cccc2Cl)c1C(=O)N(C)C	-6	-0.95	104	-18
COc1ccc(C(=O)c2nc3ccccc3n2C(C)C)cc1OC	-4	-4.6*	101	-17
COc1cccc(-n2ccnc2SCC(=O)Nc2ccc(N3CCN(C)CC3)cc2)c1	-6	0	94	-5
COc1ccc(OC)c(CNC(=O)Nc2cn(CC(C)C)c(=O)c3ccccc23)c1	·	·	25*	·
O=C(O)C(CO)c1ccccc1 (centres undefined)	0	0.1	98	26*
O=C(NC(Cc1ccccc1)C(=O)OCc1ccccc1)c1cccs1 (centres undefined)	-5	-0.2	104	·
NC(=O)c1cc(S(=O)(=O)NCc2ccccc2)cs1	·	·	-12*	·
NC(=S)NN=C1CCCCC1	-3	-0.25	101	-38
CCN1CCN(c2ncc3c(n2)CCN(Cc2cc(F)cc(F)c2)C3)CC1	·	·	86*	·
CC1(C)Cc2[nH]c(=S)c(C#N)cc2CO1	92	1.1	101	-85
CC(=O)OCC(=O)Nc1cc(Cl)cc(Cl)c1	·	-1.2	101	2
Cc1ccccc1N=Cc1sc2ccccc2c1O	-4	0.9	75	-16
CC(=O)Oc1ccc2c(=O)c(Oc3ccccc3)coc2c1	-13	-0.75	100	-23
